The values that follow come from PubChem BioAssay AID1851 (National Center for Advancing Translational Sciences (NCATS), 2009).

In all, about 16,000 compounds went through this assay and about 5,700 (36%) were called active. Another 24% or so got no clear call; they are omitted. The list shows a part of the results. Unmarked numbers belong to inactive results. The call rests on the fitted dose curve; in most records, active means well fitted curve in the direction sought with a large enough effect; inconclusive means small, poorly fitted or top-dose-only effect, or effect the other way; inactive means no such curve, though single readings can be large or run the other way.
On the % scale 0 is the no-effect control and ±100 the full control effect.

The target of the test is Cytochrome P450 1A2 (Homo sapiens) (UniProt P05177). Put plainly: Cytochrome panel assay with activity outcomes. As to conditions: recombinant CYP, pro-luciferin dealkylation, luminescence, p450-cyp1a2; series mostly up to 57.1 µM; activity, negative = inhibition: at the top concentration.
Sequence of Cytochrome P450 1A2 (Homo sapiens) (P05177 whole entry, looked up): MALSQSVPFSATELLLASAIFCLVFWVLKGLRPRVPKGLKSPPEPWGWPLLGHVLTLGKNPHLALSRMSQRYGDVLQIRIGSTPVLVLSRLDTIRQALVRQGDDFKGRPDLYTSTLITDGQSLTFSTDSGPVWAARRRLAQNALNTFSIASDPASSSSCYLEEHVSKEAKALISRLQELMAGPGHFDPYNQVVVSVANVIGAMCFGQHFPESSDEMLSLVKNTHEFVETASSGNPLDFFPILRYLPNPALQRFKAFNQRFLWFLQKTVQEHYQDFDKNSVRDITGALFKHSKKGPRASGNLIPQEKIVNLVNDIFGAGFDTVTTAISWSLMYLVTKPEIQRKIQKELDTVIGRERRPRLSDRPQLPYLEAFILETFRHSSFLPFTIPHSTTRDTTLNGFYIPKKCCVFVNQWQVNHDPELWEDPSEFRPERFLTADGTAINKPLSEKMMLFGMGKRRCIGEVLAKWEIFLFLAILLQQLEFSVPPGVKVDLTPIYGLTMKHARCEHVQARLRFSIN
For the compound `CN(C(=O)CC(NC(=O)c1ccccc1)(c1ccccc1)c1ccccc1)c1ccccc1`, the “activity, negative = inhibition” value was -7.59%. Take `Cc1cc(C)n(CC(=O)N/N=C/c2ccco2)n1`: the “activity, negative = inhibition” value was -5.36%. On to `CCSC(=N)N`, for which the “activity, negative = inhibition” value was -14.3%. As to `CCc1nc(N[C@H](C(=O)O)C(C)CC)c2oc3ccccc3c2n1` (some centres undefined), the “activity, negative = inhibition” value is -23.2%. Take `O=C(CSc1nc2ccccc2o1)N1c2ccccc2Sc2ccc(Cl)cc21`: the AC50 was 2240 nM (active). Still for that read-out and setting: the value for `CCCC[C@@H]1C[C@H]1C(NC(=O)c1ccco1)c1ccc(-c2ccccc2)cc1` (some centres undefined) was 5010 nM (active); that for `N/N=C1/CC(=O)NC(=O)N1` was 631 nM (active). For the compound `CCCCCCC/C=C\CCCCCCCCC(=O)O`, the AC50 is 31600 nM (active). For the compound `CCOC(=O)c1cc2c(C(F)(F)F)cc(-c3ccccc3)nc2o1`, the AC50 is 3550 nM (active). Turning to `O=C1CN2CCN(CC2)CC(=O)Nc2ccc(cc2)S(=O)(=O)c2ccc(cc2)NC(=O)CN2CCN(CC2)CC(=O)Nc2ccc(cc2)S(=O)(=O)c2ccc(cc2)N1`, the activity, negative = inhibition is -13.1% [at 11.4 µM]. As to `O=C(O)c1ccc(C(=O)c2ccccc2C(=O)O)cc1C(=O)O`, the activity, negative = inhibition was 2.76% [at 11.4 µM]. With `Cc1nonc1NC(=O)N1CCCC1`, the “activity, negative = inhibition” value was -14.6%. By AC50 is commonly meant the concentration giving half of the maximal activity seen.

Turning to `CCCCCSc1nncc(=O)[nH]1`, the “activity, negative = inhibition” value was -14.7%.

Consider `C=CCN=C1CC(C)(C)CC(=O)/C1=C(\O)c1ccccc1`, for which the “activity, negative = inhibition” value was 3.8%.

With `CC(N)=O`, the “activity, negative = inhibition” value was -4.84%. Consider `Cc1nc(N/N=C/c2ccccc2)nc(N(C)c2ccccc2)c1[N+](=O)[O-]`, for which the AC50 was 1580 nM (active). On the same count and under the same terms, in the case of `N#Cc1c(-c2ccc(Cl)cc2)nc2n(c1=O)CCCS2` it was 1410 nM (active).

For `O=C(O)CN1CCN(Cc2ccccc2)C1=O`, the “activity, negative = inhibition” value was -26.6%.

As to `C[C@@]12C[C@H](O)[C@@H]3[C@H](CCC4=CC(=O)CC[C@]43C)[C@H]1CC[C@@H]2c1csc(N)n1`, the activity, negative = inhibition was -9.78% [at 2.29 µM]. Take `Cc1cc(N)n2ncc(-c3ccc(Cl)cc3)c2n1`: the AC50 is 1260 nM (active). Take `CC1=CC=CN2CC(O)CN=C12` (centres undefined): the “activity, negative = inhibition” value was 11.4%. With `Cc1ccc(S(=O)(=O)O/N=C2/CCCc3occc32)cc1`, the “activity, negative = inhibition” value is -10%. For the compound `COc1cccc([C@@H]2Oc3ccc(Br)cc3C(=O)[C@H]2O)c1`, the activity, negative = inhibition was -3.35% [at 11.4 µM]. Consider `CCCCCc1nnc(NC(=O)C(=O)OCC)s1`, for which the “activity, negative = inhibition” value is -18%. On the same count and under the same terms, in the case of `C[C@H](O)[C@H](O)[C@@H]1CNc2nc(N)[nH]c(=O)c2N1` it was -16%. For `CC1CCCCN1c1nc(-c2ccncc2)nc2ccccc12` (centres undefined), the AC50 is 355 nM (active). Take `O=C(NNS(=O)(=O)c1cc(Cl)cc(Cl)c1)c1sccc1-n1cccc1`: the AC50 was 2000 nM (active). Turning to `Cc1cc(C(F)(F)F)n2nc(-c3cnn(C)c3C(F)(F)F)cc2n1`, the AC50 was 1120 nM (active).

In the case of `CCCn1nc2cc(C(=O)NCCc3ccc(C)cc3)ccc2c1OCC`, the “activity, negative = inhibition” value was -23.8%. As to `O=C(OCCNC(=O)c1ccc2ccccc2n1)c1ccc(F)cc1`, the AC50 was 1120 nM (active). With `CC(C)(C)NC(=O)Cn1cnc([N+](=O)[O-])n1`, the “activity, negative = inhibition” value was 18.8%. In the case of `Cn1cccc1C(=O)N1CCC[C@@]2(CCN(Cc3nccs3)C2)C1`, the “activity, negative = inhibition” value is -7.87%. Consider `NC(N)=NNC(=O)C(=O)O`, for which the activity, negative = inhibition is -1.69% [at 11.4 µM]. Take `CO[C@H]1COC(=O)[C@@H](Cc2ccccc2)NC(=O)[C@@H](C)COC(=O)C/C=C\[C@@H]1C`: the activity, negative = inhibition was -3.6% [at 11.4 µM]. Take `Cc1cccc(Nc2ccncc2S(=O)(=O)NC(=O)NC(C)C)c1`: the “activity, negative = inhibition” value is -15.6% [at 25.6 µM]. On to `C=CCNc1nc(-c2ccc(Cl)cc2)cs1`, for which the AC50 was 2240 nM (active). For `CC[C@H]1CC[C@H]2[C@@H]3CC=C4C[C@H](OC(C)=O)[C@@H](N)C[C@@]4(C)[C@H]3CC[C@@]12C`, the activity, negative = inhibition was -5.9% [at 11.4 µM]. On to `COc1ccc(-n2c(=O)c(C)nc3cncnc32)cc1`, for which the “activity, negative = inhibition” value was -16.4%.

In the case of `C/C(=N\N=C(c1ccccc1)c1ccccc1)c1cccs1`, the AC50 was 1410 nM (active). Consider `CCCC[C@]1(C2CCCC2)Cc2cc(OCC(=O)O)c(Cl)c(Cl)c2C1=O`, for which the “activity, negative = inhibition” value was -9.78%. On to `COc1ccc(NC(=O)Cn2cccc2)c(OC)c1`, for which the AC50 is 5010 nM (active). Same read-out and setting: in the case of `CN(C)C(=C(C#N)C#N)N1CCN(c2ccc(Cl)c(Cl)c2)CC1` it was 25100 nM (active). With `N/C(=N\OC(=O)Cc1ccc(-c2ccccc2)cc1)c1cccc([N+](=O)[O-])c1`, the AC50 was 14100 nM (active).

Consider `N#Cc1ccc(-c2ccccc2)nc1SCC(=O)c1cccc(Cl)c1`, for which the AC50 is 2000 nM (active). With `Cc1nc(SCC(=O)c2ccc(F)cc2)c([N+](=O)[O-])[nH]1`, the AC50 is 6310 nM (active).

On to `O=c1[nH]c(=O)n([C@@H]2C[C@H](O)[C@H](CO)O2)cc1I`, for which the activity, negative = inhibition was 10.8% [at 25.6 µM]. Still for that read-out and setting: in the case of `O=C(O)[C@@H]1CCCN1Cc1c[nH]c2ccccc12` it was -13.1% [at 11.4 µM].

With `CC(=O)NCCNc1ncnc2ccc(-c3ccccc3C)cc12`, the AC50 is 631 nM (active). Turning to `Cn1c(=O)c(-c2ccc(F)cc2)nc2cncnc21`, the AC50 was 158 nM (active). For the compound `CCC1=C(C)CN(C(=O)NCCc2ccc(S(=O)(=O)NC(=O)NC3CCC(C)CC3)cc2)C1=O` (centres undefined), the activity, negative = inhibition is -7.51% [at 25.6 µM]. `CN(C)CCNC(=S)Nc1cccc(Cl)c1`: the “activity, negative = inhibition” value was -24.8%.

As for `O=C(c1cnccn1)N1CCC2(CC1)CCN(c1ccccc1)CC2`, the “activity, negative = inhibition” value is -10.3%.

Consider `CC1(CCC(=O)OC2CCCCC2)OCCO1`, for which the activity, negative = inhibition is -7.12% [at 11.4 µM]. On to `Cc1cccc(C(=O)NC2CCN(C(=S)NCc3ccco3)CC2)c1`, for which the “activity, negative = inhibition” value is -1.32%. As to `O=C(Cc1ccccc1)N/N=C/c1cc(Br)c(Br)o1`, the AC50 is 2240 nM (active). For the compound `CNc1nc(-c2cccc(NS(C)(=O)=O)c2)nc2ccccc12`, the AC50 is 398 nM (active). On to `CN(C)c1nc(-c2cccc(NS(C)(=O)=O)c2)nc2ccccc12`, for which the AC50 was 501 nM (active).

For `Oc1c(Cl)cc(CN(Cc2cc(Cl)c(O)c(Cl)c2)C2CCCCC2)cc1Cl`, the activity, negative = inhibition is 11.3% [at 2.29 µM]. For `CN(C)c1ccc(-c2cncnc2N(C)Cc2ccco2)cc1`, the AC50 was 631 nM (active). `CC(=O)c1[nH]c(C)c(C(C)=O)c1C`: the AC50 is 708 nM (active).

Consider `Cc1cc(C)c(S(=O)(=O)N2CCN(c3ccc([N+](=O)[O-])c(NCC4CCCO4)c3)CC2)c(C)c1` (centres undefined), for which the “activity, negative = inhibition” value was -29.3%. Regarding `OC[C@@H]1O[C@@H](n2cnc3c(NC4CCCC4)ncnc32)[C@H](O)[C@H]1O`, the “activity, negative = inhibition” value was -4.01%. `O=C(/C=C/c1ccc2c(c1)OCO2)NCCSCc1cccc(Cl)c1`: the AC50 was 4470 nM (active).

With `CCN1/C(=C/c2ccc3cccc(C)c3[n+]2CC)Sc2ccccc21`, the AC50 is 14100 nM (active).
